# Reference: the supplement of paper PMC8728848
# This is one part of a sample in which the strongest signals are shown more often than they occur.
# B1: B725 (Bifidobacterium sp) (protein)
# chain: MNNTTRAVIATAAIGALLIPLAGCGNTTTSSGKTELTVWSWDASIDRAAKSFMKANPDITVKVSNVGSTEETYTALNNAAQAGSGLPDVTLIEYLAIPQFVHSDTLMDLSKVYNTAKLKDTFTPGTWNSVNINGGLYAMPADSGPMAYFYDKDVFDKAGISEPPTTWDEFYEDAKKIRATGSYITSDSGDAGLFNAMMWAMGGHAYKLNDDKLTINIAKDKGAQRFMDLWQKMRDEDLIDVHTKTWTDDWMKSLGDGSIASLISGAWMANNLLQGVPQATGKFRVALLPTIDGTPINGEYGGSGLAITKKIPDGKLDAAKKFVEYVTTNDEGIDARVSNGSFPATTKTLNQKDFLAKTTLRNTDGSDNEFFGGQKYNEIFSQAAKDVTGKWEFLPFEPYARSVYNDNMGSFFAGKTSFRTAADNWQKALKDYAKDQGFTVQ
# Legend:
# Assay in all cases: glycan array binding signal (z-score within array); higher = stronger binding
# Conditions in all cases: glycan notation: IUPAC condensed, linker removed
# [1] = target: Gal(b1-4)GlcNAc(b1-3)Gal(b1-4)GlcNAc(b1-3)Gal(b1-4)GlcNAc(b1-3)Gal(b1-4)GlcNAc(b1-2)[Gal(b1-4)GlcNAc(b1-3)Gal(b1-4)GlcNAc(b1-3)Gal(b1-4)GlcNAc(b1-3)Gal(b1-4)GlcNAc(b1-6)]Man(a1-6)[Gal(b1-4)GlcNAc(b1-3)Gal(b1-4)GlcNAc(b1-3)Gal(b1-4)GlcNAc(b1-3)Gal(b1-4)GlcNAc(b1-2)Man(a1-3)]Man(b1-4)GlcNAc(b1-4)[Fuc(a1-6)]GlcNAc
# Summary of the method: (§1)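 The binding signal is a Z-score computed within each array. Data were drawn from 3228 arrays in the Consortium for Functional Glycomics database, restricted to those with a known protein sequence. Scores were averaged over arrays of the same protein sequence at different concentrations or buffers, and over linkers, and negative values can be taken as non-binding.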
# [2] = target: Gal(b1-4)GlcNAc(b1-3)Gal(b1-4)GlcNAc(b1-3)Gal(b1-4)GlcNAc(b1-3)Gal(b1-4)GlcNAc(b1-3)Gal(b1-4)GlcNAc(b1-2)Man(a1-3)[Gal(b1-4)GlcNAc(b1-3)Gal(b1-4)GlcNAc(b1-3)Gal(b1-4)GlcNAc(b1-3)Gal(b1-4)GlcNAc(b1-3)Gal(b1-4)GlcNAc(b1-2)Man(a1-6)]Man(b1-4)GlcNAc(b1-4)[Fuc(a1-6)]GlcNAc
# Summary of the method: as §1
# [3] = target: Gal(b1-4)GlcNAc(b1-3)Gal(b1-4)GlcNAc(b1-3)Gal(b1-4)GlcNAc(b1-3)Gal(b1-4)GlcNAc(b1-3)Gal(b1-4)GlcNAc(b1-2)[Gal(b1-4)GlcNAc(b1-3)Gal(b1-4)GlcNAc(b1-3)Gal(b1-4)GlcNAc(b1-3)Gal(b1-4)GlcNAc(b1-3)Gal(b1-4)GlcNAc(b1-6)]Man(a1-6)[Gal(b1-4)GlcNAc(b1-3)Gal(b1-4)GlcNAc(b1-3)Gal(b1-4)GlcNAc(b1-3)Gal(b1-4)GlcNAc(b1-3)Gal(b1-4)GlcNAc(b1-2)Man(a1-3)]Man(b1-4)GlcNAc(b1-4)[Fuc(a1-6)]GlcNAc
# Summary of the method: as §1
# [4] = target: Gal(b1-4)GlcNAc(b1-3)Gal(b1-4)GlcNAc(b1-3)Gal(b1-4)GlcNAc(b1-3)Gal(b1-4)GlcNAc(b1-3)Gal(b1-4)GlcNAc(b1-3)Gal(b1-4)GlcNAc(b1-2)Man(a1-3)[Gal(b1-4)GlcNAc(b1-3)Gal(b1-4)GlcNAc(b1-3)Gal(b1-4)GlcNAc(b1-3)Gal(b1-4)GlcNAc(b1-3)Gal(b1-4)GlcNAc(b1-3)Gal(b1-4)GlcNAc(b1-2)Man(a1-6)]Man(b1-4)GlcNAc(b1-4)GlcNAc
# Summary of the method: as §1
# [5] = target: Gal(b1-4)GlcNAc(b1-3)GalNAc
# Summary of the method: as §1
# Gal6S(b1-3)GlcNAc = target: Gal6S(b1-3)GlcNAc
# Summary of the method: as §1
# [6] = target: GalNAc(a1-3)GalNAc(b1-3)Gal(a1-4)Gal(b1-4)Glc
# Summary of the method: as §1
# Glc(b1-6)Glc = target: Glc(b1-6)Glc
# Summary of the method: as §1
# GlcNAc(b1-3)Fuc = target: GlcNAc(b1-3)Fuc
# Summary of the method: as §1
# [7] = target: GlcNAc(b1-3)Gal(b1-4)GlcNAc(b1-2)Man(a1-3)[GlcNAc(b1-3)Gal(b1-4)GlcNAc(b1-2)Man(a1-6)]Man(b1-4)GlcNAc(b1-4)[Fuc(a1-6)]GlcNAc
# Summary of the method: as §1
# [8] = target: GlcNAc(b1-3)Gal(b1-4)GlcNAc(b1-3)Gal(b1-4)GlcNAc(b1-2)Man(a1-3)[GlcNAc(b1-3)Gal(b1-4)GlcNAc(b1-3)Gal(b1-4)GlcNAc(b1-2)Man(a1-6)]Man(b1-4)GlcNAc(b1-4)[Fuc(a1-6)]GlcNAc
# Summary of the method: as §1
# [9] = target: GlcNAc(b1-3)Gal(b1-4)GlcNAc(b1-3)Gal(b1-4)GlcNAc(b1-2)[GlcNAc(b1-3)Gal(b1-4)GlcNAc(b1-3)Gal(b1-4)GlcNAc(b1-6)]Man(a1-6)[GlcNAc(b1-3)Gal(b1-4)GlcNAc(b1-3)Gal(b1-4)GlcNAc(b1-2)Man(a1-3)]Man(b1-4)GlcNAc(b1-4)[Fuc(a1-6)]GlcNAc
# Summary of the method: as §1
# [10] = target: GlcNAc(b1-3)Gal(b1-4)GlcNAc(b1-3)Gal(b1-4)GlcNAc(b1-3)Gal(b1-4)GlcNAc(b1-3)Gal(b1-4)GlcNAc(b1-2)Man(a1-3)[GlcNAc(b1-3)Gal(b1-4)GlcNAc(b1-3)Gal(b1-4)GlcNAc(b1-3)Gal(b1-4)GlcNAc(b1-3)Gal(b1-4)GlcNAc(b1-2)Man(a1-6)]Man(b1-4)GlcNAc(b1-4)[Fuc(a1-6)]GlcNAc
# Summary of the method: as §1
# GlcNAc(b1-3)Man = target: GlcNAc(b1-3)Man
# Summary of the method: as §1
# [11] = target: Neu5Ac(a2-3)Gal(b1-3)GalNAc(b1-3)Gal(a1-4)Gal(b1-4)Glc
# Summary of the method: as §1
# Neu5Ac(a2-3)Gal(b1-4)Glc = target: Neu5Ac(a2-3)Gal(b1-4)Glc
# Summary of the method: as §1
# [12] = target: Neu5Ac(a2-3)Gal(b1-4)GlcNAc(b1-2)Man
# Summary of the method: as §1
# [13] = target: Neu5Ac(a2-3)Gal(b1-4)GlcNAc(b1-3)Gal(b1-4)GlcNAc(b1-3)Gal(b1-4)GlcNAc(b1-2)Man(a1-3)[Neu5Ac(a2-3)Gal(b1-4)GlcNAc(b1-3)Gal(b1-4)GlcNAc(b1-3)Gal(b1-4)GlcNAc(b1-2)Man(a1-6)]GalNAc
# Summary of the method: as §1
# Neu5Ac(a2-6)Gal = target: Neu5Ac(a2-6)Gal
# Summary of the method: as §1
# [14] = target: Neu5Ac(a2-6)Gal(b1-3)GlcNAc(b1-3)[Gal(b1-4)GlcNAc(b1-6)]Gal(b1-4)Glc
# Summary of the method: as §1
# [15] = target: Neu5Ac(a2-6)Gal(b1-4)GlcNAc(b1-2)Man(a1-3)[GlcNAc(b1-4)][Neu5Ac(a2-6)Gal(b1-4)GlcNAc(b1-2)Man(a1-6)]Man(b1-4)GlcNAc(b1-4)GlcNAc
# Summary of the method: as §1
# [16] = target: Neu5Ac(a2-6)Gal(b1-4)GlcNAc(b1-2)Man(a1-3)[Neu5Ac(a2-6)Gal(b1-4)GlcNAc(b1-2)Man(a1-6)]Man(b1-4)GlcNAc(b1-4)[Fuc(a1-6)]GlcNAc
# Summary of the method: as §1
# [17] = target: Neu5Ac(a2-6)Gal(b1-4)GlcNAc(b1-2)[Neu5Ac(a2-6)Gal(b1-4)GlcNAc(b1-4)]Man(a1-3)[GlcNAc(b1-4)][Neu5Ac(a2-6)Gal(b1-4)GlcNAc(b1-4)Man(a1-6)]Man(b1-4)GlcNAc(b1-4)GlcNAc
# Summary of the method: as §1
# [18] = target: Neu5Ac(a2-6)Gal(b1-4)GlcNAc(b1-3)Gal(b1-4)GlcNAc(b1-3)GalNAc
# Summary of the method: as §1
# Neu5Ac(a2-8)Neu5Ac = target: Neu5Ac(a2-8)Neu5Ac
# Summary of the method: as §1
# [19] = target: Neu5Ac(a2-8)Neu5Ac(a2-3)Gal(b1-3)GalNAc(b1-4)[Neu5Ac(a2-8)Neu5Ac(a2-3)]Gal(b1-4)Glc
# Summary of the method: as §1
# [20] = target: Neu5Gc(a2-8)Neu5Gc(a2-3)Gal(b1-4)GlcNAc(b1-3)Gal(b1-4)GlcNAc
# Summary of the method: as §1
binder,measurement,setting,value
B1,glycan array binding signal (z-score),[1],6.73
same,glycan array binding signal (z-score),[2],4
same,glycan array binding signal (z-score),[3],5.49
same,glycan array binding signal (z-score),[4],8.21
same,glycan array binding signal (z-score),[5],0.358
same,glycan array binding signal (z-score),Gal6S(b1-3)GlcNAc,-0.217
same,glycan array binding signal (z-score),[6],-0.209
same,glycan array binding signal (z-score),Glc(b1-6)Glc,-0.219
same,glycan array binding signal (z-score),GlcNAc(b1-3)Fuc,-0.207
same,glycan array binding signal (z-score),[7],-0.131
same,glycan array binding signal (z-score),[8],-0.216
same,glycan array binding signal (z-score),[9],-0.203
same,glycan array binding signal (z-score),[10],0.138
same,glycan array binding signal (z-score),GlcNAc(b1-3)Man,-0.204
same,glycan array binding signal (z-score),[11],-0.221
same,glycan array binding signal (z-score),Neu5Ac(a2-3)Gal(b1-4)Glc,-0.228
same,glycan array binding signal (z-score),[12],-0.207
same,glycan array binding signal (z-score),[13],-0.042
same,glycan array binding signal (z-score),Neu5Ac(a2-6)Gal,-0.222
same,glycan array binding signal (z-score),[14],-0.205
same,glycan array binding signal (z-score),[15],-0.227
same,glycan array binding signal (z-score),[16],-0.217
same,glycan array binding signal (z-score),[17],-0.212
same,glycan array binding signal (z-score),[18],-0.214
same,glycan array binding signal (z-score),Neu5Ac(a2-8)Neu5Ac,-0.215
same,glycan array binding signal (z-score),[19],-0.2
same,glycan array binding signal (z-score),[20],-0.198
